# Screens deposited in PubChem BioAssay by several laboratories.
# Sampled rows, rich in hits. Any-hit rate of the full collection: about 3.8%.
# 697 NFkB inh: lowers PMA/ionomycin-induced NF-kB signal in 697 B cells; 697 B-cell NF-kB luciferase reporter, 16 h; inhibition, % at 4 µM; actives 0.33% (n = 330,000); AID 435022; in the data active = inhibition above about 35%
# Shn3 inh set2: inhibitors of Schnurri-3 3'UTR reporter in osteoblasts | Clone20 osteoblast Shn3 3'UTR firefly luciferase, 24 h | inhibition, % at 12.5 µM | actives 0.52% (n = 360,000) | AID 588674;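 active = mean inhibition of at least 75% with every replicate also reaching 75%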;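 note: 0% = median of neutral control wells and 100% = pilot-screen positive control compound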
# Gli-Sufu block: antagonists of Gli-Sufu signaling; Sufu-KO-LIGHT fibroblasts, Gli luciferase reporter luminescence; inhibition, % at 5 µM; actives 0.74% (n = 340,000);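 active = inhibition above about 55%, limit read from the data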;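 note: 0% = DMSO-treated cells and 100% = wells with medium but no cells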
# Mdm2-MdmX inh: inhibitors of human Mdm2/MdmX interaction; O15151+Q00987; SaOS-2 split-luciferase Mdm2/MdmX complementation, luminescence; inhibition, % at 8 µM; actives 3% (n = 330,000); AID 485346;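 active = inhibition of at least 50% at 8 µM in the primary screen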
# Jurkat NFkB inh: inhibitors of the PMA/ionomycin-induced NF-kB reporter in Jurkat cells; actives 0.53% (n = 330,000); PMA/ionomycin-induced NF-kB luciferase reporter, luminescence; inhibition, % at 4 µM; in the data active = inhibition above about 50%
# Mdm2-MdmX conf: human Mdm2/MdmX binding inhibition, confirmed; shares compounds with Mdm2-MdmX inh; luminescent assay; inhibition, % at 8 µM; actives 55% (n = 10,000); in the data active = inhibition above about 40%
# FLuc counter: counter-screen for Mdm2/MdmX inhibitors: full-length luciferase. shares compounds with Mdm2-MdmX inh. SaOS-2 full-length luciferase counterscreen, luminescence. inhibition, % at 8 µM. actives 77% (n = 6,200). AID 504607;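 active = mean inhibition at 8 µM reaching about 37%, which flags the compound as non-specific, limit read from the data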;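 note: p53-null SaOS-2 cells with luciferase driven by a doxycycline-inducible promoter; compound on cells about two nights before reading with doxycycline added after day one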
# * = called active by the depositor; / = no result given.
SMILES,697 NFkB inh,Shn3 inh set2,Gli-Sufu block,Mdm2-MdmX inh,Jurkat NFkB inh,Mdm2-MdmX conf,FLuc counter
C=C(C)COc1ccc(-c2[nH]ncc2-c2ccc(OC)cc2)c(O)c1,-4,10,-7,63*,10,65*,29
COC(=O)c1sc2nc(SCC(=O)N(C)c3ccccc3)n(N)c(=O)c2c1C,8,4,15,56*,11,8,/
Cc1noc(C)c1CSc1nc2ccccc2c(=O)n1-c1ccc(F)cc1F,-8,14,10,66*,49,53*,58*
O=C(c1ccc(S(=O)(=O)c2cccc(Cl)c2)c([N+](=O)[O-])c1)N1CCN(Cc2ccccc2)CC1,-9,25,13,94*,18,85*,58*
COc1ccc(N2CCN(C3CCCN(S(=O)(=O)c4ccccc4)C3)CC2)cc1 (stereo not given),-15,-5,-8,12,3,/,/
COc1ccc(CCn2c(=N)c(C(=O)NC3CCCCC3)cc3c(=O)n4ccccc4nc32)cc1,5,22,9,93*,0,31,82*
O=C(Nc1cccc(Cl)c1)Nc1ccc(Br)cc1F,-33,50,-20,82*,-39,80*,55*
C/C(=C\c1ccc(C(=O)O)cc1)c1ccc2c(c1)C(C)(C)CCC2(C)C,-77,13,34,58*,7,52*,44*
CCOC(=O)CNc1ncc(C(F)(F)F)cc1Cl,10,-22,-2,15,5,/,/
C=CCn1c(CSc2ccccc2[N+](=O)[O-])n[nH]c1=S,-13,-18,-13,9,-1,/,/
O=C(NC1CC1)c1sc2ccccc2c1Cl,-34,-33,-32,-15,-21,/,/
COc1ccccc1NC(=O)c1cc2c(CO)cnc(C)c2oc1=Nc1ccc(OC)c(OC)c1,6,19,11,65*,31,35,/
O=C(COC(=O)c1cncc(Br)c1)NC1CCCCCC1,20,-8,3,10,-2,/,/
CSc1ccccc1NC(=O)CSCc1ccc(C)cc1,-8,-3,-10,41,19,/,/
N#Cc1sc2nccc(Nc3ccccc3)c2c1N,-18,37,-10,92*,33,78*,49*
Cc1nc2cc(-c3ccccc3)sc2c(=O)n1N,9,73,34,62*,35,56*,30
CCOC(=O)c1cccc2c1-c1ccccc1/C2=N/O,-29,19,-4,76*,-1,57*,31
CC(C)=CCC/C(C)=C/CNC(=O)CC1C[C@H](C(=O)N(C(C)C)C(C)C)[C@@]2(C)c3[nH]c4ccccc4c3CCN2C1=O (stereo not given in full),1,58,0,53*,9,-10,/
Cn1nc(C(=O)NC2CCCN(Cc3ccccc3F)C2)c2ccccc2c1=O (stereo not given),-31,7,19,-15,4,/,/
COc1ccc(Cl)cc1NC(=O)CCN1C(=O)C2C3CCC(C3)C2C1=O (stereo not given),2,1,-14,20,-7,/,/
CC[C@]1(C(=O)OC)[C@H]2C(=O)N(Cc3ccccc3)C(=O)[C@H]2[C@H]2CN=C(SCC(=O)c3ccccc3)N21,-10,-9,-9,17,/,/,/
COc1ccc(-c2ccc3c(=O)cc(-c4ccsc4)oc3c2)cn1,-14,-8,-6,79*,-16,1,/
CC1(C)CC(=O)C2=C(C1)NC(SCC(=O)Nc1ccccc1)=C(C#N)C21CCCCC1,17,2,-2,35,11,/,/
N#CCCN(C(=O)COc1ccc(Cl)cc1Cl)c1ccccc1,2,9,3,4,-7,/,/
CCOC(=O)COc1cccc2c(=O)n(CC(=O)N3CCC(C)CC3)ccc12,18,13,-2,18,11,/,/
COc1ccc(-c2csc(NC(=S)NC(=O)c3ccco3)n2)cc1Br,-11,8,-9,82*,11,56*,23
CCCCN(C(=O)c1ccc(S(=O)(=O)N2CCCCC2)cc1)C1CCS(=O)(=O)C1 (stereo not given),-7,8,26,-28,-2,/,/
C/C(=N/NC(=O)c1ccccn1)c1ccncc1,-26,-34,3,-22,-44,/,/
